In all, about 650,000 compounds went through this assay and about 5,900 (0.91%) were called active. Rule as the data show it: active = inhibition above about 50%; inactive = the rest. Shown is part of a subset that was picked to be rich in actives.
Biological target: Microphthalmia-associated transcription factor (Homo sapiens) (UniProt O75030)
Assay: MITF inhibitors, primary screen, biochemical, AlphaScreen, human (AID 1259374);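 also: 0% = vehicle wells with protein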
Settings: AlphaScreen MITF homodimerization, bead proximity signal; at 2.6 µM; hits give high values

Sequence of Microphthalmia-associated transcription factor (Homo sapiens) (O75030 whole entry, looked up): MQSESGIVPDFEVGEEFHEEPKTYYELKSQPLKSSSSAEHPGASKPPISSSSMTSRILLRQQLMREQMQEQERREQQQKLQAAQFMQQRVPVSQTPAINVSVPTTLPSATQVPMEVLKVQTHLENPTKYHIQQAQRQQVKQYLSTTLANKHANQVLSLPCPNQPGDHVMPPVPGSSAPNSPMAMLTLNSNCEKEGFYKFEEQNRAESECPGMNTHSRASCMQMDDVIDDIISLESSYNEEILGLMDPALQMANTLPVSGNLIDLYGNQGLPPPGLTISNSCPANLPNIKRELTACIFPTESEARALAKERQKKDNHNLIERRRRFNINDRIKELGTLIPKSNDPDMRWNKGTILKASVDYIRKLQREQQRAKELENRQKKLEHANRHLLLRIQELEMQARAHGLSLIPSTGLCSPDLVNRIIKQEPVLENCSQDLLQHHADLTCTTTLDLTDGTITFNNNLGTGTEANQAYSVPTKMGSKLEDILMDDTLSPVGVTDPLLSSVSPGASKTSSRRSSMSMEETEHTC

Structure (SMILES) | inhibition
O=C(c1cccs1)N1CCN(S(=O)(=O)c2ccc(Cl)cc2)CC1 | -0.92% (inactive)
Cc1cccc(CNc2ncnc3sc(C(=O)N(C)C4CCOC4)c(C)c23)n1 (stereo not given) | -1.76% (inactive)
CCOc1ccc(C(NC(=O)c2cc(OC)c(OC)c(OC)c2)c2cc(Cl)c3cccnc3c2O)cc1 (stereo not given) | 17.1% (inactive)
COc1ccc(C(=O)N2CCN(Cc3cccc(OC)c3)CC2)cc1 | 45.7% (inactive)
O=C(Nc1ccc(C(=O)O)c(C(=O)O)c1)c1cccc(N2C(=O)c3ccc([N+](=O)[O-])cc3C2=O)c1 (tested in a mixture with another compound) | 11.7% (inactive)
O=C(Nc1ccc(N2CCC(NCc3ccc4c(c3)OCO4)CC2)cc1)C1CCCC1 | -10.3% (inactive)
Cc1ccc2[nH]c3nc(N/N=C/c4ccc(N(C)C)cc4)nnc3c2c1 | 15.6% (inactive)
COCCCN(C(=O)c1cc2ccccc2o1)C1(C(=O)Nc2ccccc2)CCCC1 | 6.26% (inactive)
COc1cccc(C(=O)N2CCN(C(=O)c3cccc(OC)c3)CC2)c1 | -5.18% (inactive)
CCc1nnc(NC(=O)CSc2nnc(-c3ccccn3)n2-c2ccccc2C)s1 | 1.39% (inactive)
O=[N+]([O-])c1cccc(C(c2nnnn2-c2cccc(Cl)c2)N2CCCCC2)c1 (stereo not given) | 7.91% (inactive)
CC(=O)N1CCN(C(=O)c2ccc(N3CC4CC(C3)c3cccc(=O)n3C4)c(NC(=O)c3cccnc3)c2)CC1 (stereo not given) | 60% (active)
CCCCNC(=S)N/N=C/c1ccccc1OCC(=O)O | -2.56% (inactive)
Cc1ccc(C2=NN3C(=N)/C(=C/c4ccc(-c5ccc(C(=O)O)cc5)o4)C(=O)N=C3S2)cc1 | 3.4% (inactive)
CCOC(=O)c1ccc(NC(=O)CCc2c(C)nc3nc(CN)nn3c2C)cc1 | 6.45% (inactive)
O=C(c1ccccc1)N1CCN(CC(O)COc2cccc(Cl)c2)CC1 (stereo not given) | -18.1% (inactive)
CN(Cc1ccccc1)C(=O)CCC1CCN(C(=O)CCc2ccccn2)CC1 | -1.89% (inactive)
CC(C)CC(C(=O)O)N1C(=O)c2ccccc2C1=O (stereo not given) | 6.74% (inactive)
Cc1nnc(SCC(=O)N2c3ccccc3Sc3ccccc32)nc1C | -1.53% (inactive)
CC[C@@H]1NC(=O)[C@H]2CN(C(=O)NCc3ccccc3)CCN2C1=O | 75.7% (active)
O=C(CSc1ccccc1)Nc1nc(-c2ccccn2)cs1 | 0.84% (inactive)
Clc1ccccc1/C=N/Nc1nccnc1Cl | -4.68% (inactive)
Cc1cc(C(C)(C)C)ccc1OCCN1CCNCC1 | 52.3% (active)
CC1=C(C#N)C(=O)NC(=O)/C1=C\c1ccc(-c2cccc(Cl)c2)o1 | -5.17% (inactive)
O=C(C1CCN(Cc2nc3ccccc3[nH]2)CC1)N1CCN(c2ccc(Cl)nn2)CC1 | -4.97% (inactive)
O=C1CCCN1CCCNc1ccnc(Nc2nccc3ccccc23)n1 | -1.07% (inactive)
O=S(=O)(NCc1cccnc1)c1ccc(-n2cnnn2)cc1 | -8.13% (inactive)

Structure (SMILES) | inhibition
CC(C)NC(=O)NC(=O)COC(=O)c1ccc(Cl)c(S(N)(=O)=O)c1 | 0.26% (inactive)
O=C1OC(c2ccc(F)cc2)=N/C1=C/c1ccc([N+](=O)[O-])cc1 | 5.42% (inactive)
CCCN1CCC(N2CCN(c3cccc(Cl)c3)CC2)CC1 | 15% (inactive)
CCc1ccc(NC(=O)CS(=O)CC(=O)NCCCc2ccccc2)cc1 (stereo not given) | 60.7% (active)
COc1ccc(CN(C)CC(=O)N2CCc3ccccc32)cc1OC | 0.1% (inactive)
CCOC(=O)c1sc(=S)n(-c2cccc(C(F)(F)F)c2)c1N | -1.48% (inactive)
Cc1ccc(NC(=O)CNCCCSc2ccccc2)cc1C | 75.4% (active)
c1ccc(CCNc2nccc(Nc3ccncn3)n2)cc1 | -8.19% (inactive)
CCC1(CC)Cc2ccccc2C(c2c(C)[nH]n(-c3ccccc3)c2=O)=N1 | 23.6% (inactive)
CCCN1CCc2nc(NC(=O)COc3ccc(Cl)cc3Cl)sc2C1 | 4.61% (inactive)
NC(=O)COC(=O)/C=C/c1ccc(I)o1 | 52.1% (active)
C=CCn1c(SCC(=O)Nc2nc3ccccc3s2)nc(O)cc1=O | 67% (active)
COC(=O)c1sc(NC(=O)c2cccc(OC)c2OC)c(C#N)c1C | 15.6% (inactive)
COc1cc(NC(C)C(=O)Nc2ccc(C(C)=O)cc2)cc(OC)c1 (stereo not given) | 0.12% (inactive)
NS(=O)(=O)c1ccc(O)c2ccccc12 | 13.7% (inactive)
Cc1c2c(c(O)c3c(O)cccc13)C(=O)OC2[C@@H]1C(N(C)C)C(O)=C(C(N)=O)C(=O)[C@H]1O (stereo not given in full) | 108% (active)
CCN(C(=O)c1ccc([N+](=O)[O-])cc1)c1ccccc1 | 1.44% (inactive)
CC(C)(C)c1ccc(OCC(=O)OCC(=O)Nc2sc3c(c2C(N)=O)CCC3)cc1 | 0.98% (inactive)
COc1cccc(/C=N\NC(=O)CN2CCN(C)CC2)c1 | -8.3% (inactive)
COc1ccc(CN2CCCC(C(=O)N3CCCCC3)C2)cc1 (stereo not given) | 57.8% (active)
COc1cccc(/C=N/NC(=O)COc2cccc(Cl)c2)c1 | 1.05% (inactive)
COCCn1nnnc1C(c1ccc(F)cc1)N1CCN(c2ccccc2OC)CC1 (stereo not given) | -3.53% (inactive)
CC(CC(=O)N(CC(N)=O)C(C)C)c1ccccc1 (stereo not given) | -5.95% (inactive)
CCOC(=O)C1CCN(c2nc(-c3cccc(C)c3)nc3ccccc23)CC1 | 0.58% (inactive)
Cc1c(C(=O)N2CCN(c3ccc(F)cc3)CC2)sc2ncn(CC(=O)N3CCC(C)CC3)c(=O)c12 | 9.34% (inactive)
COc1cc(Br)cc(/C=N\NC(=O)c2ccc(C)nc2)c1O | 60.8% (active)
CN(C)/N=C/C=C1\CCC/C(=C\c2ccc([N+](=O)[O-])cc2)C1=O | -2.41% (inactive)

Structure (SMILES) | inhibition
O=C(Oc1cccc(OC(=O)c2ccccc2)c1)c1ccccc1 | -0.91% (inactive)
O=C(CCCn1c(SCC(=O)c2ccc(Cl)c(Cl)c2)nc2ccsc2c1=O)NCCc1ccccc1 | 2.74% (inactive)
NC(=O)CCn1cc(/C=C2\Cc3ccccc3C2=O)c2ccccc21 | -5.7% (inactive)
CCCCNC(=O)/C(=C/c1ccco1)NC(=O)c1ccccc1 | 5.66% (inactive)
CN(C)c1cc(NCCN2CCC3(CC2)OCCO3)c2c3c(onc13)-c1ccccc1C2=O | 50.7% (active)
CC(=O)NC(c1cccs1)c1cc(Cl)c2cccnc2c1O (stereo not given) | 59.1% (active)
CC(NCCCN1CCOCC1)C(=O)Nc1ccccc1 (stereo not given) | 77.6% (active)
COC(=O)c1ccccc1S(=O)(=O)C1CCN(Cc2cccnc2)CC1 | 13.1% (inactive)
COCCNC(=O)Nc1ccc2nc(-c3ccco3)c(-c3ccco3)nc2c1 | 87.1% (active)
O=C(c1cccnc1N1CCC(Cc2ccccc2)CC1)N1CCCCC1 | 11.1% (inactive)
O=C(Nc1ccc(-c2ccncc2)c(C(F)(F)F)c1)C1COc2ccccc2O1 (stereo not given) | 53.1% (active)
CCOC(=O)c1ccc2c(c1)nc(C(C)C)n2CC | 29.7% (inactive)
O=C(NC1CC1)C1CCC(=O)N1Cc1ccccc1Cl (stereo not given) | -6.74% (inactive)
Cc1[nH]c(=O)[nH]c(=O)c1S(=O)(=O)N1CCC(Cc2ccccc2)CC1 | -4.65% (inactive)
O=C(COC(=O)c1ccco1)Nc1ccc(Cl)c(Cl)c1 | -6.47% (inactive)
COc1ccc(Br)cc1CN1CCN(C(=O)c2cccnc2)CC1 | 88.2% (active)
COc1ccc(C2=NN(c3nc(-c4ccccc4)c4cc(Cl)ccc4n3)C(c3ccc([N+](=O)[O-])cc3)C2)cc1 (stereo not given) | -4.92% (inactive)
COc1ccc(-c2cnnc(NCc3ccc(Cl)cc3)n2)cc1 | -5.57% (inactive)
COc1ccc(S(=O)(=O)/N=C2/C=C(Nc3ccc(O)cc3)C(=O)c3ccccc32)cc1 | 20% (inactive)
O=c1oc(-c2cccc3ncccc23)nn1Cc1cccnc1 | -6.6% (inactive)
O=C(O)CCCCCNC(=O)/C(=C\c1ccco1)NC(=O)c1ccccc1 | 52.3% (active)
O=C1c2ccccc2-c2ccc(-c3nc(-c4ccccc4)[nH]c3-c3ccccc3)cc21 | -1.27% (inactive)
O=C(c1ccc(NC(=S)NCc2ccc(F)cc2)cc1)N1CCCC1 | 22.4% (inactive)
CCOC(=O)N/N=C/c1ccc(OS(=O)(=O)c2ccc(C)cc2)c(OC)c1 | 2.78% (inactive)
Cc1cccc(N2CC(O)=C(c3nc4ccccc4c(=O)[nH]3)C2=N)c1C | -2.19% (inactive)
CCOc1cc(/C=C2\NC(=S)NC2=O)cc(Br)c1OC | 19.5% (inactive)
COc1ccccc1C(=O)N/N=C/c1ccc(O)cc1O | 23.2% (inactive)

Structure (SMILES) | inhibition
Cc1nccn1CCNC(=O)Cn1nnnc1CN1CCCCCC1 | 0.85% (inactive)
COCCOC(=O)c1sc(=S)n(CCOC)c1N | -3.44% (inactive)
COc1ccc(CN2CCN(C(=O)c3cccc(Cl)c3)CC2)cc1OC | 27.7% (inactive)
CCN(CC)C(=O)C1CCCN(Cc2ccccc2OC)C1 (stereo not given) | 16.3% (inactive)
CC1CCCC(N2CCN(Cc3ccccc3Cl)CC2)C1 (stereo not given) | 63.2% (active)
Cc1cc2nc(N3CCCN(Cc4cccnc4)CC3)nc(C)c2cc1C | 6.51% (inactive)
CCN(CC)S(=O)(=O)c1ccc(-c2csc(N3N=C(c4cccc([N+](=O)[O-])c4)CC3c3ccc(F)cc3)n2)cc1 (stereo not given) | 3.98% (inactive)
CCc1nc2sc(C(c3ccc(F)cc3)N3CCCC3)c(O)n2n1 (stereo not given) | -1.32% (inactive)
CCN1CCN(CCOCCOc2ccc([N+](=O)[O-])cc2)CC1 | 72% (active)
COc1ccc(NC(=O)c2cc3n(n2)C(C(F)(F)F)CC(c2ccc(OC)c(OC)c2)N3)cc1OC (stereo not given) | 63.8% (active)
COC(=O)c1ccccc1NS(=O)(=O)c1ccc2[nH]c(=O)ccc2c1 | 6.38% (inactive)
Cn1c(=O)n(Cc2cc3c(cc2Cl)OCO3)c2cccnc21 | 13.7% (inactive)
O=C(c1ccc2c(c1)OCO2)N1CCCCC1c1nc2ccccc2[nH]1 (stereo not given) | 10.6% (inactive)
CCOc1ccccc1NC(=O)c1ccccc1NC(=O)c1ccc(OC)cc1 | -3.48% (inactive)
Cc1[nH]c(=O)[nH]c(=O)c1S(=O)(=O)N1CCOc2ccccc21 | 5.78% (inactive)
CCC(CO)NCC(O)COCc1ccc(Cl)cc1 (stereo not given) | -4.49% (inactive)
COc1ccc(OC)c(-n2nnnc2SCC(=O)N2CCc3ccccc32)c1 | 9.95% (inactive)
c1ccc2cc(OCCOCCN3CCOCC3)ccc2c1 | 12.8% (inactive)
O=C(N/N=C/c1ccc([N+](=O)[O-])cc1)c1cccc(I)c1 | 10.1% (inactive)
Clc1ccc(CN2CCN(CC3CC=CCC3)CC2)cc1 (stereo not given) | 78.5% (active)
CC1(C)CC(=O)C2=C(C1)N(c1cccc(Cl)c1Cl)C1=C(C(=O)CC(C)(C)C1)C2c1ccc(F)c(Br)c1 | -2.02% (inactive)
O=C(c1ccc(C(=O)N2CCN(Cc3ccccc3)CC2)cc1)N1CCN(Cc2ccccc2)CC1 | 6.34% (inactive)
CCOC(=O)C(CCOc1cccc(CC)c1)C(=O)OCC | -23.7% (inactive)
COc1ccc(C(CNCc2cc(=O)oc3cc4c(cc23)CCC4)N2CCOCC2)cc1 (stereo not given) | 85.3% (active)
